Assay results published in PubChem BioAssay AID1347155 (National Center for Advancing Translational Sciences (NCATS), 2019).
Inconclusive results are not listed. Values without a mark were called inactive. The source made the active and inactive calls. The call rests on the fitted dose curve; in most records, active means well fitted inhibition curve with a large enough effect; inconclusive means small, poorly fitted or top-dose-only effect; inactive means no such curve, though single readings can be large or run the other way.

Test system: Zika virus NS2B-NS3 protease (linked)
Assay: Optimization screen NINDS Rhodamine qHTS for Zika virus inhibitors: Linked NS2B-NS3 protease assay
Settings: fluorogenic rhodamine substrate; series mostly up to 105 µM; activity change, negative = inhibition: at the top concentration
From the text: Avindra Nath, Ph.D., National Institute of Neurological Disorders and Stroke (NINDS), Bethesda, MD
Radhakrishnan Padmanabhan, Ph.D., Georgetown University (GU), Washington D.C.
Zika Virus causes congenital defects, including microcephaly and is associated with Guillain-Barre syndrome, eningoencephalitis and myelitis in infected adult. […] Using a target-based approach, we hope to establish a screening paradigm to uncover novel, cell-active NS2B-NS3 protease (Zika Virus) specific inhibitors from NCATS' collection of small molecules using qHTS.
Four assay panel was created to identify potential Zika Virus inhibitors. Namely, (1) GU unlinked NS2B-NS3 AMC tagged protease qHTS, (2) GU unlinked NS2B-NS3 Rhodamine tagged protease qHTS, (3) NINDS linked NS2B-NS3 AMC tagged protease qHTS, (4) NINDS linked NS2B-NS3 Rhodamine tagged protease qHTS. Active compounds were re-acquired and re-screened to confirm inhibition. Inhibitors were further screened against various confirmatory and counterscreens in dose response format.
Early Translation Branch (ETB)
National Center for Advancing Translational Sciences (NCATS), Rockville, MD
National Institute of Health (NIH), Bethesda, Maryland
For the linked assay, Nath lab (NINDS) provided the purified linked NS2B-NS3 protease which is consists of hydrophilic domain of NS2B linked to the NS3 protease domain by a flexible (-GGGGSGGGG-) linker. Control compound aprotinin is obtained from Thermo Scientific (#78432; Waltham, Massachusetts). Rhodamine110 substrate ([N-Cbz]-Nle-Lys-Arg-Arg-Rhod110-Arg-Arg-Lys-Nle-[N-Cbz]) was purchased from either Genscript or Bachem.
1536-well Protease (Rhodamine110 Substrate) Assay:
Briefly, 3 microL of enzyme (25 nM final concentration), in assay buffer (10 mM Tris-HCl pH 8.0 with 0.01% Tween 20) were dispensed into a 1,536-well solid-bottom black plate (Greiner Bio One, Monroe, NC). Twenty-three nL of compounds (final concentration range 7.28 nM to 114 microM) or control Aprotinin (final concentration range 3.47 nM to 114 microM) were transferred via Wako Pin-tool (Wako Automation, Richmond, VA). Samples were incubated (room temperature, protected from light) for 15 minutes followed by a 1 microL Rhodamine110 substrate addition (1.5 microM final concentration). Plates were then immediately read on a ViewLux High-throughput CCD imager (PerkinElmer, Waltham, MA) equipped with FITC fluorescence optics (480(20) nm excitation, 540(25) nm emission), then incubated (room temperature, protected from light) for 15 minutes (~15% conversion). The change in fluorescence intensity over the 15-minute reaction period was normalized against no-inhibitor and no-enzyme controls and the resulting percent inhibition data were fitted to a 4-parameter Hill equation. Aprotinin was used as intraplate control.

Compound	Potency	activity change, negative = inhibition [%]
O=C(O)c1ccc(-n2nc(-c3ccccc3O)nc2-c2ccccc2O)cc1	8.79 µM (active)	
Cc1ccccc1CNc1ncnc2c1ncn2C1OC(CO)C(O)C1O (stereo not drawn)		-2.08
O=C1c2cccc3c2[C@@H](CCC3)CN1[C@@H]1CN2CCC1CC2		0.103
